From PubChem
BAZ2B block – inhibitors of human BAZ2B bromodomain; 360,000 tested, 4.4% active; AlphaScreen BAZ2B-H3K14Ac peptide displacement; Q9UIF8; Potency, µM (titrated, usually from 114 µM), without a hit: top-dose activity change, negative = inhibition, most hits filed as inhibitors; note: % is set by controls: 0 for no effect and ±100 for the full control effect; nearly all actives have a fitted effect of over 60% in size
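BAZ2B 50 nM plus b-H3(5-23)K14Ac 50 nM, PBS pH 7.4/0.01% Tween-20, 30 min RT; compound added (max 110 uM), 30 min RT; streptavidin donor/Ni-chelate acceptor beads 10 ug/mL final, 20 min dark; AlphaScreen read.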
G9a inh – G9a (human) methyltransferase inhibition | G9a H3K9 monomethylation, AlphaScreen, 2 h | AID 504332 | Potency, µM (top dose mostly 102 µM), without a hit: top-dose activity, negative = inhibition, actives largely listed as inhibitors | 350,000 tested, 8.8% active | Q96KQ7; note: % is set by controls: 0 for no effect and ±100 for the full control effect; nearly all actives have a fitted effect of over 75% in size
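Signal arises when biotinylated H3K9 peptide, once monomethylated, bridges streptavidin donor and antibody-captured acceptor beads. Enzyme at 20 nM was preincubated 15 min with test compounds; peptide 500 nM and SAM 20 uM then reacted for 2 h.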
HP1b chromo inh – HP1-beta chromodomain-methylated histone interaction inhibition; AlphaScreen HP1-beta / biotin-H3K9me3 peptide binding; 390,000 tested, 0.56% active; Potency, µM (top dose mostly 114 µM), for the others: top-dose activity change, negative = inhibition, usual class: inhibitors; P83916; note: nearly all actives have a fitted effect of over 70% in size
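HP1-beta protein (50 nM final) preincubated 30 min at room temperature with biotinylated H3(1-18)K9me3 peptide (50 nM) in PBS pH 7.4, 0.01% Tween-20, then compound added for 30 min. AlphaScreen streptavidin donor/nickel chelate acceptor beads (10 ug/mL final), 30 min dark, luminescence read.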
GLS inh – inhibitors of human glutaminase (GLS). AID 624170. O94925. 410,000 tested, 0.21% active. Potency, µM (series often up to 45.5 µM), for the others: at the top dose activity change, negative = inhibition, usual class: inhibitors. GLS enzymatic activity, qHTS titration; note: % is set by controls: 0 for no effect and ±100 for the full control effect
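hKGA in 45 mM KH2PO4 (pH 8.2), 0.02% Tween-20 with compound, then 1mM L-Glutamine (stock as added) plus glutamate oxidase/HRP/Amplex red coupling mix. Fluorescence read initially and after 30 min at RT; signal change reflects glutamate formation.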
JMJD2A Tudor inh – inhibitors of human JMJD2A Tudor domain; 390,000 tested, 4.4% active; Potency, µM (doses to about 114 µM), without a hit: at the top dose activity change, negative = inhibition, actives largely listed as inhibitors; AlphaScreen JMJD2A-Tudor / H3K4me3 peptide binding; note: % is set by controls: 0 for no effect and ±100 for the full control effect; nearly all actives have a fitted effect of over 50% in size
Numbers without * were called inactive; [ ] = remark or other dose. The list is not random: actives were taken first. Their share in the collection is about 10%. Calls come from the whole dose curve; as a rule, active = well fitted curve in the direction sought with a large enough effect; inconclusive = small, poorly fitted or top-dose-only effect, or another doubt; inactive = no such curve, though single readings can be large; an effect the other way counts as inactive or inconclusive. Potency is the fitted concentration of half-maximal effect.

`COc1ccc(CCNC(=O)C(=O)Nc2nccs2)cc1OC` gave BAZ2B block -1.1%, G9a inh inconclusive, HP1b chromo inh 26.5%, GLS inh 4.0% and JMJD2A Tudor inh 79.4µM*.
`COc1ccccc1C(=O)COC(=O)/C=C/c1ccccc1` gave BAZ2B block 9.1%, G9a inh 195.8%, HP1b chromo inh 98.2%, GLS inh 8.6% and JMJD2A Tudor inh 54.2%.
For CCOC(=O)c1c(N)sc(C(=O)OCCOC)c1C the results were BAZ2B block -20.1%, G9a inh 11.2µM*, HP1b chromo inh inconclusive, GLS inh inconclusive and JMJD2A Tudor inh -21.8%[57.1 µM].
`CCCOC(=O)CCCN1C(=O)/C(=C2\SC(=S)N(CCCC(=O)OCCC)C2=O)SC1=S` gave BAZ2B block 3.16µM*, G9a inh 1.12µM*, HP1b chromo inh inconclusive, GLS inh -12.5% and JMJD2A Tudor inh inconclusive.
Screening CCOC(=O)/C(=C\C=C1/Sc2ccccc2N1CC)C(C)=O returned BAZ2B block -35.3%, G9a inh inconclusive, HP1b chromo inh 11.0%, GLS inh -16.0% and JMJD2A Tudor inh -29.6%.
`CCOC(=O)CCNC(=O)c1ccccc1Br` gave BAZ2B block 1.0%, G9a inh -2.4%, HP1b chromo inh 64.7%, GLS inh -9.8% and JMJD2A Tudor inh -17.0%.
For COc1ccc(N2CCN(C(=O)c3ccncc3)CC2)cc1 the results were BAZ2B block -27.4%, G9a inh inconclusive, HP1b chromo inh 27.9%, GLS inh 42.9% and JMJD2A Tudor inh -16.1%.
CC(NCC1(N2CCOCC2)CCCCC1)C(=O)N1CCc2ccccc21 (centres undefined) was read as BAZ2B block 39.8µM*, G9a inh inconclusive, HP1b chromo inh inconclusive, GLS inh 9.6% and JMJD2A Tudor inh 2.82µM*.
For COc1ccccc1N1CCN(C(=O)CSc2nnc(NC(=O)c3ccco3)s2)CC1 the results were BAZ2B block -4.5%, G9a inh 50.1µM*, HP1b chromo inh 15.2%, GLS inh 2.2% and JMJD2A Tudor inh -2.9%.
Screening COc1cccc(-c2ccc3c(N)c(C(=O)Nc4ccccc4C)sc3n2)c1 returned BAZ2B block 55.3%, G9a inh -25.2%[59 µM], HP1b chromo inh 113.8%, GLS inh 2.3% and JMJD2A Tudor inh 42.9%.
For O=S(=O)(O)c1ccc(SCc2ccccc2)nc1 the results were HP1b chromo inh 24.5%, GLS inh -23.5% and JMJD2A Tudor inh 89.1µM*.
Screening COc1ccc(Nc2nc(NN)nc(Nc3ccc(OC)cc3)n2)cc1 returned BAZ2B block 25.1µM*, G9a inh -1.2%, HP1b chromo inh 15.3%, GLS inh 8.0% and JMJD2A Tudor inh 44.7µM*.
For COc1ccccc1OCCNC1CCCC1 the results were BAZ2B block inconclusive, G9a inh 39.8µM*, HP1b chromo inh -17.2%, GLS inh -7.1% and JMJD2A Tudor inh 3.55µM*.
Screening CCCOc1cccc(-c2cc(-c3n[nH]c(=S)n3CC)c3ccccc3n2)c1 returned BAZ2B block inconclusive, G9a inh -0.6%[0.0925 µM], HP1b chromo inh -29.4%, GLS inh 9.9% and JMJD2A Tudor inh inconclusive.
Cc1ccc2c(c1)nnn2C1CCN(S(=O)(=O)c2ccc(C(=O)N(C)C3CCCCC3)cc2)CC1 was read as BAZ2B block -3.0%, G9a inh 56.2µM*, HP1b chromo inh 4.6%, GLS inh -0.6% and JMJD2A Tudor inh inconclusive.
Nc1cc([N+](=O)[O-])ccc1Nc1ccc(O)cc1 was read as BAZ2B block 31.6µM*, G9a inh 10µM*, HP1b chromo inh inconclusive, GLS inh 13.2% and JMJD2A Tudor inh 56.2µM*.
For CC(=O)Cn1nnc2sc3c(c2c1=O)CCC(C(C)(C)C)C3 (centres undefined) the results were BAZ2B block -20.0%, G9a inh -5.3%, HP1b chromo inh 16.7%, GLS inh -3.3% and JMJD2A Tudor inh -28.6%.
For CCOC(=O)c1c(NC(=O)c2ccccc2C)sc2c1CCCC2 the results were BAZ2B block -0.6%, G9a inh 7.94µM*, HP1b chromo inh 65.9%, GLS inh -3.6% and JMJD2A Tudor inh 84.7%.
